KB-3-1 cytotox: KB-3-1 parental cell cytotoxicity | AID 1347075 | Potency, µM (doses to about 46.1 µM), usual class: cytotoxic | KB-3-1 viability, CellTiter-Glo ATP luminescence, 72 h | 400,000 tested, 1.4% active; note: % is set by controls: 0 for no effect and ±100 for the full control effect; nearly all actives have a fitted effect of over 60% in size
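Parental KB-3-1 viability, qHTS format: 72 h compound exposure, 37 °C; CellTiter-Glo; media-only wells and DMSO plates as controls; concentration-effect fits on corrected data.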
MCF10A rereplic: induces DNA re-replication in MCF 10a normal breast cells | 350,000 tested, 2.9% active | MCF 10A DNA re-replication, Hoechst nuclear intensity, 48 h | Potency, µM (series often up to 46.1 µM), for the others: at the top dose activity, positive = re-replication, actives largely listed as activators; note: % of control where 0% means no effect; nearly all actives have a fitted effect of over 50% in size
ELG1 DNA repair: blocks ELG1-dependent DNA repair in HEK293T cells; HEK293T ELG1-luciferase reporter, luminescence, 16 h; DNA damage induced by 5-fluorouridine; Potency, µM (titrated, usually from 46.1 µM), for the others: at the top dose activity change, negative = inhibition, most hits filed as inhibitors; 330,000 tested, 2.3% active; AID 504467; note: % is set by controls: 0 for no effect and ±100 for the full control effect; nearly all actives have a fitted effect of over 55% in size
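Overnight (16 hr) co-exposure of 2,000 cells/well to 5-fluorouridine and compound at 37 °C preceded detection. Luciferase was quantified via ONE-Glo luminescence; loss of signal denotes inhibition.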
KB-V1 cytotox: KB-V1 MDR subline cytotoxicity. Potency, µM (top dose mostly 46.1 µM), actives largely listed as cytotoxic. 400,000 tested, 3.4% active. AID 1347076. KB-V1 MDR cells viability, CellTiter-Glo, 72 h; note: % is set by controls: 0 for no effect and ±100 for the full control effect; nearly all actives have a fitted effect of over 60% in size
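Cells of the MDR subline KB-V1 are plated, dosed with compound at multiple concentrations, and incubated 72 h at 37 degrees C; CellTiter-Glo is then added and luminescence read after 10 min.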
SW480 rerep: DNA re-replication induction in SW480 cells. SW480 DNA re-replication, Hoechst DNA content imaging, 48 h. Potency, µM (doses to about 46.1 µM), for inactives: at the highest dose re-replication activation, actives largely listed as activators. 340,000 tested, 1.8% active. AID 624297; note: % of control where 0% means no effect; nearly all actives have a fitted effect of over 55% in size
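Cells (250 per well) received 23 nL compound or DMSO by pin tool and were kept 48 hr at 37 C, 5% CO2. Nuclei were then stained with Hoechst for 40 min and scanned for DNA content.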
An asterisk follows results filed as active; i = inactive; ? = inconclusive; nt = not tested or not shown. Most compounds without a hit are left out; they make up all but 8.1% or so of the library. Calls come from the whole dose curve; as a rule, active = well fitted curve in the direction sought with a large enough effect; inconclusive = small, poorly fitted or top-dose-only effect, or another doubt; inactive = no such curve, though single readings can be large; an effect the other way counts as inactive or inconclusive. Potency is the fitted concentration of half-maximal effect.

SMILES | KB-3-1 cytotox | MCF10A rereplic | ELG1 DNA repair | KB-V1 cytotox | SW480 rerep
COC(=O)c1ccc(/C=N\N2CCN(Cc3ccc(C)cc3)CC2)cc1 | i | 3.1% | -5.3% | 8.2µM* | -0.2%
O=C1Cc2cc(S(=O)(=O)N3CCN(c4ccc([N+](=O)[O-])cc4)CC3)ccc2N1 | i | nt | nt | i | nt
O=C(Cn1nnc(-c2ccccc2-n2cnnn2)n1)N1CCCCC1 | i | -2.8% | 1.9% | i | -2.6%
O=C(c1cc(-c2ccccc2)nc2ccccc12)N1CCCc2ccccc21 | i | 13.2% | 18.4µM* | ? | ?
Cc1ccc(C(=O)Nc2nc3c(s2)CCCC3)o1 | ? | 3.5% | ? | 11.6µM* | -4.8%
c1ccc2c(c1)nc(N1CCOCC1)c1ccccc12 | i | -1.7% | 4.2% | i | -5.1%
COc1ccc(/C=N\NC(=O)c2ccc([N+](=O)[O-])c(C)c2)cc1COc1ccccc1C(N)=O | i | 14.8% | ? | i | 11.5%
CCOC(=O)c1c(C)[nH]c(C(=O)CN2C(=O)NC3(CCCC3)C2=O)c1C | i | 1.9% | ? | i | -3.7%
Cc1ccc(-c2[nH]ncc2/C=N/n2c(COc3ccccc3C)nc3ccccc3c2=O)cc1 | ? | 5.8µM* | 2.59µM* | ? | ?
C=CCNC(=O)/C(C#N)=C/c1c(N2CC(C)OC(C)C2)nc2ccccn2c1=O (configuration not stated) | i | ? | -3.5% | i | 16.4µM*
Cc1ccc(C(O)c2ncc(-c3ccccc3Cl)[nH]2)cc1 (configuration not stated) | i | nt | nt | i | nt
CCOc1ccc(-c2cc(C(=O)N3CCN(c4cccc(C(F)(F)F)c4)CC3)c3ccccc3n2)cc1 | 5.8µM* | nt | nt | ? | nt
CCCN(C(=O)CSc1nnnn1-c1ccccc1OC)C1CCS(=O)(=O)C1 (configuration not stated) | i | 3.5% | 2.2% | i | 0.7%
Clc1ccccc1Cn1cccc1C1=NC(Cc2ccccc2)CO1 (configuration not stated) | i | nt | nt | i | nt
Cc1ccc2c(c1)c1ncnc(N3CCN(c4ccccc4)CC3)c1n2C | i | ? | 6.7% | ? | -0.9%
CCc1nc2ccc(C(=O)NCc3ccccc3OC)cn2c1N(CC)CCOC | i | nt | nt | ? | nt
Cc1c(Cl)cccc1NC(=O)c1cc2sccc2n1Cc1ccc(F)cc1 | i | nt | nt | i | nt
N#Cc1c(NC(=O)C2CCCO2)sc2c1CCCCCC2 (configuration not stated) | i | ? | ? | 18.4µM* | ?
CN(CC(=O)Nc1ccc(Cl)c(S(=O)(=O)N2CCOCC2)c1)C(=O)c1ccc(C#N)cc1 | i | -3.7% | ? | i | 10.3%
CC(C)(C)c1nnc(N/N=C/c2ccccc2O)n(N)c1=O | ? | ? | 20.6µM* | i | 11.7%
Nc1c(C(=O)OCC2CCCO2)c2nc3ccccc3nc2n1-c1ccc2c(c1)OCCO2 (configuration not stated) | i | ? | -1.5% | i | 2.5%
CCN(CC(=O)Nc1ccccc1OC)C(=O)COc1ccc2ccccc2c1 | i | 0.7% | -1.2% | 14.6µM* | -14.3%
Cc1cc(Nc2ccccc2O)nc(C)n1 | i | nt | nt | ? | nt
Cc1cccc(N2CCN(C(=O)c3ccc4c(c3)N(Cc3ccccc3F)C(=O)c3ccccc3S4=O)CC2C)c1 (configuration not stated) | ? | nt | nt | i | nt
CC(C)(C)OC(=O)NCCCCCNC(=O)c1[nH]cnc1C(=O)Nc1ccon1 | i | -1.4% | ? | i | -1.2%
SMILES | KB-3-1 cytotox | MCF10A rereplic | ELG1 DNA repair | KB-V1 cytotox | SW480 rerep
COc1ccc(CCNC(=O)c2ccccc2OCc2c(C)noc2C)cc1 | i | -4.0% | -8.9% | 5.8µM* | -3.7%
COc1ccc(NC(=O)Cn2c(=O)n(-c3ccc(OC)cc3)c(=O)c3ccc(C(=O)NCc4ccc(C)cc4)cc32)cc1 | i | nt | nt | ? | nt
CCCCNC(=O)COC(=O)c1c2c(nc3ccccc13)/C(=C/c1cccs1)CC2 | i | 3.26µM* | ? | ? | 5.17µM*
COc1cc(Cl)ccc1OC1(C)CCN(Cc2ccc3ccccc3c2)C1 (configuration not stated) | i | nt | nt | ? | nt
CCN(CC)c1ccc(Nc2nc(N3CCOCC3)c3ccccc3n2)cc1 | 8.2µM* | ? | ? | 2.59µM* | ?
C#CCN1C(C)=C(C(=O)OC)C(c2cccc([N+](=O)[O-])c2)C(C(=O)OCC)=C1C (configuration not stated) | i | 3.2% | -13.0% | 11.6µM* | 2.5%
Cc1ccc(NC(=S)NCc2ccc(Cl)cc2)c(C)c1 | i | -0.9% | -0.2% | i | 1.6%
O=[N+]([O-])c1ccc(/C=N/Nc2nc(N3CCCCC3)nc(N3CCCCC3)n2)cc1 | i | -1.2% | -27.8% | i | -6.1%
COCCCN1C(=O)C(CC(=O)NC2CCCC2)CC(C(=O)N2CCOCC2)=C1C (configuration not stated) | i | nt | nt | ? | nt
Cc1ccc(NC(=O)Cn2c(-c3nonc3N)nc3ccccc32)cc1C | i | nt | nt | ? | nt
COc1ccc(C(=O)Nc2ccc(N3CCCCCC3)cc2)cc1S(=O)(=O)N1CCOCC1 | ? | 11.3% | 20.6µM* | ? | 11.3%
Cc1onc(-c2ccccc2Cl)c1C(=O)N1CCCCC1 | i | -1.7% | -0.1% | i | -62.7%
COc1cc2ncc(S(=O)(=O)c3ccccc3)c(N3CCCC(C)C3)c2cc1OC (configuration not stated) | ? | ? | 18.3µM* | i | ?
CC(=O)N(Cc1ccco1)Cc1cc2cccc(C)c2n2nnnc12 | nt | nt | -5.6% | nt | nt
CCOC(=O)c1ccc(N2CCN(c3cc(C)ccc3C)CC2)c(N)c1 | i | 18.4µM* | 0.3% | i | ?
O=C(NCc1ccc(Cl)cc1Cl)C1CCN(S(=O)(=O)c2ccc3c(c2)OCCCO3)CC1 | ? | -2.9% | ? | 3.26µM* | -255.4%
CCc1nc2ccc(C(=O)NCc3cc(OC)ccc3OC)cc2nc1CC | i | nt | nt | i | nt
O=[N+]([O-])c1ccc2[nH]c(=S)sc2c1 | ? | ? | nt | 11.6µM* | -1.1%
COc1ccc(-c2cnn3c4c(c(C)nc23)CCN4C(C)C)cc1OC | i | ? | ? | 2.06µM* | ?
CCC(c1nnnn1C(C)(C)C)N1CCN(c2cc(Cl)ccc2C)CC1 (configuration not stated) | i | 13µM* | ? | i | ?
